Data: PubChem BioAssay
Values joined by “and” are separate entries in the source; they are usually repeats but may differ in a detail not shown here. Equal values may be shown once. Active and inactive are the calls of the source.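 The calls were made as follows, unless noted: active = thallium flux through the channel raised or lowered by more than 3 SD from vehicle-only wells, actives on both sides; inactive = the rest.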

What was measured:
[1] = Wnt pathway potentiators raising nuclear beta-catenin – imaging, WNT3A-conditioned medium, mouse C2C12, NPC library, primary screen (AID 1117326; in the data active = nuclear beta-catenin stimulation mostly above about 4.2%, no sharp cut-off; inactive = mostly below about 10%); details: stronger effect = higher value
[2] = stimulators of insulin release from INS-1E, primary screen, cell-based, 5 mM glucose, NPC library (AID 1117329;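 active = compound raises insulin release from rat beta cells at 5 mM glucose, no numeric limit stated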); details: rat INS-1E insulin secretion, at 10 µM, stronger effect = higher value
[3] = growth inhibition of GSK3B-pretreated HCT116 cells – cell-based, CellTiter-Glo, 0.2 to 20 µM (AID 1117336;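 active = compounds lowering colon cancer cell viability after pretreatment blocking the GSK3B kinase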); details: HCT116 viability after GSK3B inhibitor, at 20 µM, stronger effect = higher value
[4] = inhibition of endothelial tube formation, primary screen, imaging, VEGF stimulated, CD31 staining, tube area, NPC library (AID 1117340;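 active = compound that reduces growth-factor-driven endothelial tube area in a mixed cell culture, no cutoff stated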); details: VEGF-stimulated ADSC/ECFC co-culture, at 10 µM, stronger effect = higher value
[5] = GLP1 release stimulators, primary, NCI-H716, NPC library (AID 1117341;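 active = compound raises GLP1 secretion from the human gut endocrine cells, with no numeric limit stated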); details: NCI-H716 cells, at 10 µM, stronger effect = higher value
[6] = HCT116 colon cancer cell growth inhibition, primary screen, CellTiter-Glo luminescence, NPC library (AID 1117342;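 active = compounds that lower survival of HCT116 colon cancer cells in the luminescence readout, no numeric limit stated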); details: at 20 µM (top of the series)
[7] = reduced SW480 viability measured with CellTiter-Glo, NPC library, primary (AID 1117343;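 active = compounds that lower viability of the colon cancer cells in the luminescence readout, with no numeric limit stated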); details: CellTiter-Glo luminescence; at 20 µM (top of the series)
[8] = NPC library primary testing for decreased DLD-1 cell viability via CellTiter-Glo (AID 1117346;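 active = compounds that lower survival of DLD-1 colon cancer cells in the luminescence readout, no cutoff given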); details: DLD-1 viability, CellTiter-Glo luminescence; at 20 µM (top of the series)
[9] = target: 6-phosphogluconate dehydrogenase, decarboxylating (Homo sapiens) (UniProt P52209); assay: inhibition of human phosphogluconate dehydrogenase – biochemical, recombinant enzyme, NADPH absorbance, primary screen (AID 1159550;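 active = at least 20% inhibition of 6-phosphogluconate dehydrogenase activity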); details: recombinant 6PGD, NADPH absorbance 341 nm; at 10 µM; stronger effect = higher value
Chain of 6-phosphogluconate dehydrogenase, decarboxylating (Homo sapiens) (P52209 whole entry, looked up): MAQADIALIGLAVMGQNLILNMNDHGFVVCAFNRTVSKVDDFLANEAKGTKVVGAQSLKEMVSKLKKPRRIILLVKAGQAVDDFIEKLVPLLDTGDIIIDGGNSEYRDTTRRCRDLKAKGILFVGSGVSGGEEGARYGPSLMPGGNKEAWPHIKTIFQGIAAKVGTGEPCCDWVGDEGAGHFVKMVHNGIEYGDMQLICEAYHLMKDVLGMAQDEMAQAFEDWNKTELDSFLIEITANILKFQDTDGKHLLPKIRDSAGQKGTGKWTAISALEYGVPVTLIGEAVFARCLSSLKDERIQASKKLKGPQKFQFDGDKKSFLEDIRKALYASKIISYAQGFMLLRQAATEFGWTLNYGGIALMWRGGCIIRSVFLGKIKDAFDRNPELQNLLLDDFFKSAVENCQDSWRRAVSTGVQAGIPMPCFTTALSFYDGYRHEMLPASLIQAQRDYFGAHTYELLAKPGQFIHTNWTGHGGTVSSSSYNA

[10] = modulation of C. elegans fzo-1 (AID 1259413; call rule not given here;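 also: fzo-1 mutant C. elegans worms in liquid wells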); details: C. elegans fzo-1 modulator screen, mean read-out; stronger effect = higher value
[11] = EMT-state selective cytotoxicity in co-culture – imaging, PC-3E GFP, TEM4-18 mCherry, primary screen (AID 1345086;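 active = compounds killing one labelled cell type while sparing the other, by normalised counts and ratio limits, not self-fluorescent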;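 as to all read-outs here: cells exposed to compound for 72 h before imaging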;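 as to red/green cell ratio (normalised): normalised mesenchymal count divided by normalised epithelial count so high means epithelial killing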); details: PC-3E GFP / TEM4-18 mCherry co-culture, imaging cell counts, at 1 µM; for red/green cell ratio (normalised): actives lie on both sides, counts scaled to control wells, 1 = unselective
[12] = MELAS cybrid and Rieske KO viability enhancers – cell-based, MELAS cybrids, Rieske KO mouse fibroblasts, CellTiter-Glo, primary screen (AID 1508586;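 active = mean z-score across replicates of 1.96 or higher in either the MELAS or the Rieske mutant cell line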;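 also: z relative to plate mean and SD of compound and empty wells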); details: low glucose
[13] = target: NAD(+) hydrolase SARM1 (Homo sapiens) (UniProt Q6SZW1); assay: blocking NAD cleavage by SARM1 SAM-TIR – cell lysate, NAD-Glo luminescence (AID 1508614;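 active = compound whose remaining NAD level is above about 45 nM, limit read from the data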;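 also: higher remaining NAD means stronger inhibition of SARM1 NADase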); details: SAM-TIR HEK293T lysate NADase, at 1 µM, stronger effect = higher value
Chain of NAD(+) hydrolase SARM1 (Homo sapiens) (Q6SZW1 whole entry, looked up, the tested form may be a part): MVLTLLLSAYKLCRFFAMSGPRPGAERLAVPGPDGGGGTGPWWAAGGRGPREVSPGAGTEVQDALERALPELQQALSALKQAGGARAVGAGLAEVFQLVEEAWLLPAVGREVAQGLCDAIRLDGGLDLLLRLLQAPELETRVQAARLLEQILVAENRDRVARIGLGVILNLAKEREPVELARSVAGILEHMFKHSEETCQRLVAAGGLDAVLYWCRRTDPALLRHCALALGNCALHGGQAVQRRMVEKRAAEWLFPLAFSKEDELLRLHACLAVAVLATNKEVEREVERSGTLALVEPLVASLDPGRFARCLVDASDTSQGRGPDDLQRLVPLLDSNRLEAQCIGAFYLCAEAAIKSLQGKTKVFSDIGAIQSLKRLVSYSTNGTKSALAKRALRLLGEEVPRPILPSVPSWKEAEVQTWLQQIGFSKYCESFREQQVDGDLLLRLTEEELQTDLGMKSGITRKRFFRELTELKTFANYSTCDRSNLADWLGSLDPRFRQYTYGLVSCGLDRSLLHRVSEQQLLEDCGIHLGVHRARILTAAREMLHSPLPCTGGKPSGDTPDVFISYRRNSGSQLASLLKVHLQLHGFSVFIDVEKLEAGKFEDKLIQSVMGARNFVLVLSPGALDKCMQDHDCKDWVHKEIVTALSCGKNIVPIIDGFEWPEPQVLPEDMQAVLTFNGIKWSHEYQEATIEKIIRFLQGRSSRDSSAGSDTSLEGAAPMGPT

[14] = target: Mitogen-activated protein kinase 7 (Homo sapiens) (UniProt Q13164); assay: Gal4-ERK5 driven luciferase induction – cell-based, HTS, primary screen (AID 1508626;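 active = luciferase signal above three times the same-plate solvent-only control wells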;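 also: luciferase driven by Gal4-ERK5 fusion binding five Gal4 sites before minimal TATA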); details: HeLa Gal4-ERK5 transactivation, 18 h, at 5 µM, stronger effect = higher value
Chain of Mitogen-activated protein kinase 7 (Homo sapiens) (Q13164 whole entry, looked up, the tested form may be a part): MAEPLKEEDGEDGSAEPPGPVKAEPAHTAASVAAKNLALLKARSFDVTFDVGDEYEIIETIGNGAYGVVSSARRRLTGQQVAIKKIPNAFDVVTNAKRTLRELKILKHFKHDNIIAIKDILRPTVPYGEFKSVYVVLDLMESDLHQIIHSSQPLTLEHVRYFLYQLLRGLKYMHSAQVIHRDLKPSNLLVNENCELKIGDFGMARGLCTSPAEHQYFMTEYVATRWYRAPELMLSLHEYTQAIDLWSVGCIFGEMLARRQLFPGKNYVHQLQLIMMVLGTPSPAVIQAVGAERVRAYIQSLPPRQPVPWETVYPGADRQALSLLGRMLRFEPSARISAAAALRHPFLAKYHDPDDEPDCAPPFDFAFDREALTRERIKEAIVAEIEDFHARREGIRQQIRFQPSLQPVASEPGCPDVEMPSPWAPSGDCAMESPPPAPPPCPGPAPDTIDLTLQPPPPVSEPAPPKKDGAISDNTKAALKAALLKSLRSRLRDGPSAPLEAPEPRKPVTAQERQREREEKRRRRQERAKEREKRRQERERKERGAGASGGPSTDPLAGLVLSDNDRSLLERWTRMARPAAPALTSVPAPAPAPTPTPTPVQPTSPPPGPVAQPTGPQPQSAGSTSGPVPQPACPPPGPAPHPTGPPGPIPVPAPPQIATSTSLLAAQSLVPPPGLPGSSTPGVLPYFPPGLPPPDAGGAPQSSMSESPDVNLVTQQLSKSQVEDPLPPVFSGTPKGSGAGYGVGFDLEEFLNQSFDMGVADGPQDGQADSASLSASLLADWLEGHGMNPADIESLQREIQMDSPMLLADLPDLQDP

F380Y = assay: BK channel mutant inhibitors and activators – cell-based, U2OS BacMam, thallium flux, beta subunits, selectivity assay, profiling panel (AID 1259406); details: U2OS BacMam BK variants, at 30 µM;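 also: initial slope of Thallos dye fluorescence rise after thallium is added; log ratio against the mean of 0.3% DMSO vehicle wells on the same plate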
F380Y/beta1 = assay: as above; details: U2OS BacMam BK variants, at 30 µM
F380Y/beta2Delta = assay: as above; details: U2OS BacMam BK variants, at 30 µM
[15] = viability loss with induced miR-34 in A549 – imaging, A549 dox-inducible miR-34, nuclei and caspase counts, primary screen (AID 1347080;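 active = compounds whose cell count with miR-34 switched on is under 0.7 times the count with it off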); details: A549 miR-34 inducible, Hoechst nuclei count, 48 h
[16] = measured here: epithelial PC-3E GFP cell survival
[17] = measured here: mesenchymal TEM4-18 mCherry cell survival
[18] = MELAS cybrid survival, CellTiter-Glo 48 h, stronger effect = higher value
[19] = Rieske KO mouse fibroblast survival, CellTiter-Glo 72 h
[20] = stronger effect = lower value, cell number ratio, induced over uninduced
[21] = measured here: relative caspase fold change +Dox/-Dox
[22] = measured here: total cells with miR-34 induction, stronger effect = lower value
[23] = measured here: total cells without miR-34 induction

COc1ccccc1OCC(O)COC(N)=O (configuration not stated)
1.16: normalised cell number [11, 17]
inactive: nuclear beta-catenin stimulation ([1]; at 10 µM) -2.7% | insulin secretion stimulation [2] -1.2% | viability decrease [3] -1% | tube area decrease [4] 8.8% | GLP1 secretion stimulation [5] -4% | inhibition of viability [6] -3.97% | viability decrease (inhibition) [7] 11.1% | viability decrease (inhibition) [8] -10.7% | inhibition [9] -17.6% | mean signal [10] 264 | red/green cell ratio (normalised) [11] 0.97 | z-score [12, 18] -0.379 and 0.493 | remaining NAD [13] 10 nM | luciferase signal [14] 56 AU | log fold change Tl+ flux (F380Y) 0.00752 | log fold change Tl+ flux (F380Y/beta1) 0.0402 | log fold change Tl+ flux (F380Y/beta2Delta) -0.0478
-0.0724 and 0.212: z-score [12, 19]
1.19: normalised cell number [11, 16]
-1.9%: nuclear beta-catenin stimulation ([1]; stimulation, at 2 µM)

CN(C)CCc1c[nH]c2ccc(C[C@H]3COC(=O)N3)cc12
1.8%: nuclear beta-catenin stimulation ([1]; stimulation, at 2 µM)
inactive: nuclear beta-catenin stimulation ([1]; at 10 µM) 0.3% | insulin secretion stimulation [2] 1.2% | viability decrease [3] 14.8% | tube area decrease [4] -1.1% | GLP1 secretion stimulation [5] -0.5% | inhibition of viability [6] 13.1% | viability decrease (inhibition) [7] 26.5% | viability decrease (inhibition) [8] 24.6% | inhibition [9] 8.76% | mean signal [10] 245 | red/green cell ratio (normalised) [11] 0.98 | fold change [15, 20] 0.877 | z-score [12, 18] 0.816 | remaining NAD [13] 10 nM | luciferase signal [14] 32 AU | log fold change Tl+ flux (F380Y) 0.0506 | log fold change Tl+ flux (F380Y/beta1) 0.00826 | log fold change Tl+ flux (F380Y/beta2Delta) -0.0158
-0.25: z-score [12, 19]
13300: cell count [15, 23]
1.39: fold change [15, 21]
1: normalised cell number [11, 17]
11600: cell count [15, 22]
1.02: normalised cell number [11, 16]

CN1CCCC(n2nc(Cc3ccc(Cl)cc3)c3ccccc3c2=O)CC1 (configuration not stated)
1.03: normalised cell number [11, 17]
0.19 and 0.396: z-score [12, 19]
active: inhibition of viability [6] 64.8% | log fold change Tl+ flux (F380Y) 0.248 | log fold change Tl+ flux (F380Y/beta1) 0.109 | log fold change Tl+ flux (F380Y/beta2Delta) 0.144
5140 and 8770 and 9440: cell count [15, 22]
1.32 and 0.694 and 6.18: fold change [15, 21]
1.16: normalised cell number [11, 16]
inactive: nuclear beta-catenin stimulation ([1]; at 10 µM) 1.5% | insulin secretion stimulation [2] 5.8% | viability decrease [3] -40.4% | tube area decrease [4] 21.5% | GLP1 secretion stimulation [5] 5.5% | viability decrease (inhibition) [7] -0.2% | viability decrease (inhibition) [8] 37.8% | inhibition [9] 6.29% | mean signal [10] 269 | red/green cell ratio (normalised) [11] 0.89 | fold change [15, 20] 0.849 and 0.93 and 0.906 | z-score [12, 18] -0.451 and -0.0693 | remaining NAD [13] 10 nM | luciferase signal [14] 88 AU
1.7%: nuclear beta-catenin stimulation ([1]; stimulation, at 2 µM)
6060 and 9430 and 10400: cell count [15, 23]

NC(=O)N1c2ccccc2CC(=O)c2ccccc21
1.04: normalised cell number [11, 16]
1.3%: nuclear beta-catenin stimulation ([1]; stimulation, at 2 µM)
inactive: nuclear beta-catenin stimulation ([1]; at 10 µM) 5.2% | insulin secretion stimulation [2] -0.8% | viability decrease [3] -2.9% | tube area decrease [4] 0.9% | GLP1 secretion stimulation [5] 0% | inhibition of viability [6] 14.9% | viability decrease (inhibition) [7] 5.4% | viability decrease (inhibition) [8] 15.6% | inhibition [9] 8.8% | mean signal [10] 241 | red/green cell ratio (normalised) [11] 1.05 | z-score [12, 18] -0.278 and 0.355 and 0.309 | remaining NAD [13] 10 nM | luciferase signal [14] 56 AU | log fold change Tl+ flux (F380Y) -0.0346 | log fold change Tl+ flux (F380Y/beta1) -0.0277 | log fold change Tl+ flux (F380Y/beta2Delta) -0.0162
1.09: normalised cell number [11, 17]
-1.12 and 0.011 and -0.438: z-score [12, 19]
